A number with no mark means an inactive call. Calls of active or inactive are those of the source.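 The calls were made as follows: active = fitted half-maximal concentration AC50 at or below ten times the highest valid tested dose, with signal falling as DNA is displaced (actives reach about 34 µM in these data); inconclusive = flat fit at moderate signal loss, or poor fit quality; inactive = the rest, including signal rising instead of falling.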

This assay in a line: acridine orange-DNA binding displacement – biochemical, fluorescence polarization, cherry-picked samples, set 2, artefact control for KSHV LANA DNA-binding inhibitor project, dose response (AID 504727).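 As to activity change, negative = DNA displacement: 0% = median of neutral control wells and -100% = mitoxantrone positive control wells.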 The following applies: series mostly up to 35 µM; activity change, negative = DNA displacement: at the top concentration.
Take `O=C1c2ccccc2-c2onc3ccc(NCc4ccco4)c1c23`: the AC50 is 3.82 µM (active).

With `Cc1cc(N)ccc1N=Nc1c(C)n(C)n(-c2ccccc2)c1=O`, the “activity change, negative = DNA displacement” value (“activity change” for short) was 3.39%.

For the molecule `Cc1ccsc1/C=N/NC(=O)Cc1ccc(Cl)cc1`, the “activity change” value was 2%.

With `COC(=O)c1ccccc1-c1c2ccc(=N)cc-2oc2cc(N)ccc12`, the AC50 was 0.035 µM (active).

For the molecule `Cn1c(=O)c2c(nc(N/N=C/c3ccc(OC(=O)c4ccco4)cc3)n2Cc2ccc(F)cc2)n(C)c1=O`, the “activity change” value is 24.9%.

As to `CSC(=NS(=O)(=O)c1ccc(N)cc1)NS(=O)(=O)c1cccs1`, the “activity change” value is 5.36%.

Take `O=C(O)Cc1c[nH]c2cccc(O)c12`: the “activity change” value was 1.91%.

`Cc1nn(C)c(C)c1N1C(=O)c2cccc3c(N)ccc(c23)C1=O`: the AC50 was 0.768 µM (active).

On to `CCn1c(SCc2nc3sc(C(=O)O)c(C)c3c(=O)[nH]2)nc2ccccc21`, for which the “activity change” value is -11%.

With `CCC(=O)Oc1ccc2c(c1)O/C(=C\c1ccco1)C2=O`, the “activity change” value is -9.88%.

For the molecule `CCNc1ccc2noc3c2c1C(=O)c1ccccc1-3`, the AC50 is 0.935 µM (active).

In the case of `Cn1c(=O)c(N)c2c3c(c(Br)ccc31)C(=O)c1ccccc1-2`, the half-maximal activity concentration (AC50) is 2.99 µM (active).

With `CC1(C)CCCN(C(=O)c2coc(=O)c(Br)c2)C1`, the “activity change” value was 6.71%.

In the case of `COc1ccccc1N1CCN(S(=O)(=O)c2c(C)[nH]c(C)c2C(=O)N2CCCC2)CC1`, the “activity change” value is 2.06%.

For the molecule `O=C(OCCN1C(=O)c2cccc3c(N4CCOCC4)ccc(c23)C1=O)c1ccc(Cl)cc1`, the AC50 was 18.5 µM (active).

Consider `COc1ccc(CCNC(=O)CCCNC(=O)Cn2cnc3sc(C)c(C)c3c2=O)cc1OC`, for which the “activity change” value was 4.76%.

Take `Cc1ccc(NC(=O)CN2C(=O)N/C(=C/c3cccn3-c3ccc(C(=O)O)cc3)C2=O)cc1`: the “activity change” value is 25%.

`Cc1cc2nc3c(=O)n(C4CCCCC4)c(=O)[nH]c3nc2cc1N`: the AC50 is 10.6 µM (active).

As for `CC(=O)Oc1ccc2c(c1)Oc1cc(OC(C)=O)ccc1C21OC(=O)c2ccccc21`, the half-maximal activity concentration (AC50) was 8.39 µM (active).

For the molecule `O=c1c2c(nc3cc(-c4ccc(F)cc4)[nH]n13)CCC2`, the “activity change” value is 2.38%.

`C/C(=N/NC(=O)c1ccncc1)c1cc2ccc(O)cc2oc1=O`: the half-maximal activity concentration (AC50) was 0.343 µM (active).

For `O=C(CN1C(=O)/C(=C/c2ccco2)SC1=S)Nc1ccc(C(=O)O)c(O)c1`, the “activity change” value was 5.32%.

Turning to `O=c1[nH]nc(CSCc2ccccc2Cl)[nH]1`, the “activity change” value was 4.01%.

As for `O=C(CCN1C(=O)/C(=C/c2ccco2)SC1=S)Nc1ccc(C(=O)O)c(O)c1`, the “activity change” value was 3.37%.

Take `CN(C)C(=O)c1ccc(NC(=O)COC(=O)C2(c3ccccc3)CCCC2)cc1`: the “activity change” value is 3.07%.

Regarding `O=C(Cn1nc(Cc2ccncc2)c2ccccc2c1=O)N1CCN(C(=O)c2ccco2)CC1`, the AC50 was 4.26 µM (active).

With `O=C(CSc1nc2ccccc2[nH]1)Nc1cccc(S(=O)(=O)N2CCOCC2)c1`, the “activity change” value was 3.04%.

In the case of `CCCCn1nc(CC(=O)O)c2ccccc2c1=O`, the “activity change” value is 2.89%.

Regarding `Cc1ccccc1NC(=O)CN1C(=O)N/C(=C\c2cccn2-c2cccc(C(=O)O)c2)C1=O`, the “activity change” value is 3.04%.

Turning to `COC(=O)c1ccc(Oc2nc(Nc3ccc(F)cc3)nc(N3CCCC3)n2)cc1`, the “activity change” value was 3.15%.

For `COc1cc(SC)ccc1C(=O)OCC(=O)N1CCN(C(C)=O)CC1`, the “activity change” value is 0.039%.

With `COc1ccc(OCC(=O)N2CCN(c3cccc(C(F)(F)F)c3)CC2)cc1`, the “activity change” value is 4.78%.

In the case of `CCN(CC(=O)NCc1cccs1)C(=O)c1ccc(S(=O)(=O)Nc2ccccc2C)cc1`, the “activity change” value was 0.528%.

Consider `CC(C)CN(C(=O)CSc1nncn1C)C1CCS(=O)(=O)C1` (stereo not drawn), for which the “activity change” value was 3.35%.

As for `COc1ccc(NS(=O)(=O)c2ccc3c(c2)[C@H]2C=CC[C@H]2[C@@H](c2ccc(C(=O)O)cc2)N3)cc1`, the “activity change” value is 5.91%.

With `COc1cccc(OCCNc2ccc([N+](=O)[O-])cn2)c1`, the “activity change” value is 6.5%.

For the molecule `NC(=S)COc1ccccc1`, the “activity change” value was 4.19%.

Consider `COc1ccc(Cl)cc1C(=O)NNC(=O)c1cc2ccccc2o1`, for which the “activity change” value is 7.26%.

Values taken from PubChem BioAssay AID504727 (Broad Institute, 2011).
